# Measured values: PubChem BioAssay (Tox21)
# Inconclusive results are not listed. Entries that show only a call come without a potency. A number with no mark means an inactive call. Active and inactive are the calls of the source. Unless noted, the call rests on the fitted dose curve; in most records, active means well fitted curve in the direction sought with a large enough effect in the repeat runs; inconclusive means weak or mixed curves; inactive means no such curve, though single readings can be large; an effect the other way counts as inactive or inconclusive.
# Key:
# [1] = qHTS assay to identify small molecule agonists of the peroxisome proliferator-activated receptor delta (PPARd) signaling pathway - cell viability counter screen (AID 743211); further: nearly all actives have a fitted effect of over 55% in size
# Summary of the method: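 Multiplexed format: after the 2 h room-temperature LiveBLAzer B/G FRET step, CellTiter-Glo was added to the same wells. Luminescence after 30 min gave cell viability; compound exposure was 17 h at 37C.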
# [2] = qHTS assay to identify small molecule antagonists of the peroxisome proliferator-activated receptor delta (PPARd) signaling pathway - cell viability counter screen (AID 743213); further: nearly all actives have a fitted effect of over 50% in size
# Summary of the method: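 Agonist-stimulated (L165041, 300 nM final) HEK293H PPARd UAS-bla cells are exposed to compounds for 17 h at 37 C, and ATP-based luminescence (CellTiter-Glo) from the same wells reports cytotoxicity.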
# [3] = target: Bile acid receptor (Homo sapiens) (UniProt Q96RI1); assay: qHTS assay to identify small molecule antagonists of the farnesoid-X-receptor (FXR) signaling pathway (AID 743217; active means well fitted inhibition curve with a large enough effect in the signal ratio in the repeat runs, not every such curve was filed as active; the % refers to the signal ratio)
# Summary of the method: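 Read-out: beta-lactamase FRET fluorescence (LiveBLAzer B/G substrate, 2 h, room temperature) in GeneBLAzer FXR-UAS-bla HEK 293T cells. Compounds were co-dosed with 50 uM chenodeoxycholic acid (final) and incubated 16 h at 37 °C.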
# [4] = qHTS assay to identify small molecule agonists of the farnesoid-X-receptor (FXR) signaling pathway - cell viability counter screen (AID 743218); further: nearly all actives have a fitted effect of over 45% in size
# Summary of the method: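 Luminescence from CellTiter-Glo, read after 30 min at RT, reports viability of GeneBLAzer FXR-UAS-bla HEK 293T cells treated 16 h with compounds in the wells used for the beta-lactamase reporter.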
# [5] = target: Bile acid receptor (Homo sapiens) (UniProt Q96RI1); assay: qHTS assay to identify small molecule agonists of the farnesoid-X-receptor (FXR) signaling pathway (AID 743220; active means well fitted activation curve with a large enough effect in the signal ratio in the repeat runs, not every such curve was filed as active; the % refers to the signal ratio)
# Summary of the method: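 FXR-UAS-bla HEK 293T cells carrying a UAS-driven beta-lactamase reporter were plated for 5 h at 37C/5% CO2, then exposed to DMSO-dissolved Tox21 10K compounds for 16 h at 37C. A LiveBLAzer B/G FRET substrate was loaded for 2 h at room temperature before fluorescence reading.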
# [6] = qHTS assay to identify small molecule antagonists of the farnesoid-X-receptor (FXR) signaling pathway - cell viability counter screen (AID 743221; active means well fitted cell-killing curve with a large enough effect in the repeat runs, not every such curve was filed as active; further: nearly all actives have a fitted effect of over 50% in size)
# Summary of the method: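 CellTiter-Glo, 30 min RT, luminescence; same wells as the LiveBLAzer FRET read. Cells: FXR-UAS-bla HEK 293T. Treatment: compound with chenodeoxycholic acid 50 uM final, 16 h at 37 C.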
# [7] = target: Vitamin D3 receptor (Homo sapiens) (UniProt P11473); assay: qHTS assay to identify small molecule agonists of the vitamin D receptor (VDR) signaling pathway (AID 743222; calls by dose curve)
# Summary of the method: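 Beta-lactamase reporter readout (LiveBLAzer B/G FRET, 2 h RT) in VDR-bla cells after 16 h compound treatment at 37C, 5% CO2; cells pre-incubated 4 h before pin transfer of DMSO solutions.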
# [8] = target: Vitamin D3 receptor (Homo sapiens) (UniProt P11473); assay: qHTS assay to identify small molecule antagonists of the vitamin D receptor (VDR) signaling pathway (AID 743223; active means well fitted inhibition curve with a large enough effect in the signal ratio in the repeat runs, not every such curve was filed as active; the % refers to the signal ratio)
# Summary of the method: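 After VDR-bla cells are plated and left 4 h at 37C, DMSO-dissolved compounds and 3 nM (final) calcitriol agonist are added. Incubation continues 16 h at 37C; FRET beta-lactamase substrate then develops 2 h at room temperature.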
# [9] = qHTS assay to identify small molecule agonists of the vitamin D receptor (VDR) signaling pathway - cell viability counter screen (AID 743224); further: nearly all actives have a fitted effect of over 50% in size; further: potency means the concentration at half of the fitted maximal effect
# Summary of the method: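 Cytotoxicity counter screen: VDR-bla cells, 16 h compound exposure at 37C, 5% CO2; CellTiter-Glo luminescence, 30 min RT, same wells as bla read.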
# [10] = qHTS assay to identify small molecule antagonists of the vitamin D receptor (VDR) signaling pathway - cell viability counter screen (AID 743225); further: nearly all actives have a fitted effect of over 50% in size
# Summary of the method: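 Cytotoxicity toward the VDR-bla HEK 293T line was scored by ATP-based CellTiter-Glo luminescence, read in the wells already used for the beta-lactamase readout after 16 h compound treatment under 3 nM 1-alpha,25-dihydroxyvitamin D3 stimulation.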
# [11] = qHTS assay to identify small molecule agonists of the NFkB signaling pathway (AID 1159509; active means well fitted curve in the direction sought with a large enough effect in the signal ratio in the repeat runs, not every such curve was filed as active; the % refers to the signal ratio; further: series mostly up to about 61 µM)
# Summary of the method: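 Agonist activity was read as beta-lactamase-driven FRET change (460 and 530 nm emission, 405 nm excitation) following 1.5 hr substrate loading at room temperature. Beforehand, ME-180 NFkB-bla reporter cells were treated with compounds for 5 hr at 37 C.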
# [12] = qHTS assay to identify small molecule agonists of the NFkB signaling pathway - cell viability counter screen (AID 1159515; calls by dose curve; further: series mostly up to about 61 µM; nearly all actives have a fitted effect of over 55% in size)
# Summary of the method: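 ME-180 NFkB-bla cells, 2,000/well; overnight attach; compound 5 hr, 37 C/5% CO2; LiveBLAzer substrate 1.5 hr RT; then CellTiter-Glo in same wells, 30 min RT, luminescence read.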
# [13] = qHTS assay to identify small molecule agonists of the endoplasmic reticulum stress response signaling pathway (AID 1159516; active means well fitted activation curve with a large enough effect in the signal ratio in the repeat runs, not every such curve was filed as active; the % refers to the signal ratio)
# Summary of the method: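 HeLa ESRE-bla reporter line; cpd 5 h, 37 C/5% CO2; LiveBLAzer B/G FRET substrate 2 h RT; ex 405, em 460/530 nm.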
# [14] = qHTS assay to identify small molecule agonists of the endoplasmic reticulum stress response signaling pathway - cell viability counter screen (AID 1159517; calls by dose curve)
# Summary of the method: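 Cpd-treated ESRE-bla HeLa (5 hr, 37 C) → LiveBLAzer 2 hr RT → CellTiter-Glo 30 min RT → luminescence.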
# [15] = qHTS assay to identify small molecule antagonists of the retinoid-related orphan receptor gamma (ROR-gamma) signaling pathway - cell viability counter screen (AID 1159520); further: nearly all actives have a fitted effect of over 50% in size
# Summary of the method: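 Tet-on ROR gamma CHO cells (1,000/well) were plated 4 hr, given compounds in DMSO for 2 hr at 37 C, then induced with 1 uM final doxycycline for 16 hr. Viability was read as ATP by CellTiter-Glo luminescence after 30 min.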
# [16] = qHTS assay to identify small molecule agonists of the AP-1 signaling pathway - cell viability counter screen (AID 1159525; calls by dose curve; further: nearly all actives have a fitted effect of over 55% in size)
# Summary of the method: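 Each titration point was normalised to DMSO and tetra n-octyl ammonium bromide controls. The read was Cell Titer Glo luminescence after 30 min at RT, following 5 h compound exposure of ME-180 AP-1-bla cells at 37 °C.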
# [17] = qHTS assay to identify small molecule agonists of the AP-1 signaling pathway (AID 1159526; calls by dose curve)
# [18] = target: Peroxisome proliferator-activated receptor delta (Homo sapiens) (UniProt Q03181); assay: qHTS assay to identify small molecule antagonists of the peroxisome proliferator-activated receptor delta (PPARd) signaling pathway (AID 743215; active means well fitted inhibition curve with a large enough effect in the signal ratio in the repeat runs, not every such curve was filed as active; the % refers to the signal ratio; further: series mostly up to about 62 µM)
# Summary of the method: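 HEK293H GeneBLAzer PPARd UAS-bla reporter cells; cpd + L165041 300 nM final, 17 h 37 C; LiveBLAzer B/G FRET substrate 2 h RT; fluorescence intensity read-out. Antagonist mode.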
# [19] = target: Peroxisome proliferator-activated receptor delta (Homo sapiens) (UniProt Q03181); assay: qHTS assay to identify small molecule agonists of the peroxisome proliferator-activated receptor delta (PPARd) signaling pathway (AID 743212; calls by dose curve)
# Summary of the method: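 Cells expressing a UAS-driven beta-lactamase reporter (PPARd-bla HEK293H) were given test compounds after a 5 h settle and kept at 37 C. Reporter activity was then measured as FRET fluorescence using LiveBLAzer B/G substrate.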
# Peroxisome proliferator-activated receptor delta (Homo sapiens), sequence (Q03181 whole entry, looked up): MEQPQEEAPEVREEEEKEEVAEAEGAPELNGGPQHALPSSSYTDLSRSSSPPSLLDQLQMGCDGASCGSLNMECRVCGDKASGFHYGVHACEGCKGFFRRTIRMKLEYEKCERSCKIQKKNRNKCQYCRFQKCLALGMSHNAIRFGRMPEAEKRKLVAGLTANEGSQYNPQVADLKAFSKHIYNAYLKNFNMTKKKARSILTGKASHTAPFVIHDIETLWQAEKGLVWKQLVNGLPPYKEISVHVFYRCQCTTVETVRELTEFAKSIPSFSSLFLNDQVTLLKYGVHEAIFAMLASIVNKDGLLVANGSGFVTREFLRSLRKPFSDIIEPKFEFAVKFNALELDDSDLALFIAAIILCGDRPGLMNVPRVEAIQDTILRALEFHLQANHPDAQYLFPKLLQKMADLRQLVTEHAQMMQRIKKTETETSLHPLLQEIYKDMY
# Vitamin D3 receptor (Homo sapiens), sequence (P11473 whole entry, looked up): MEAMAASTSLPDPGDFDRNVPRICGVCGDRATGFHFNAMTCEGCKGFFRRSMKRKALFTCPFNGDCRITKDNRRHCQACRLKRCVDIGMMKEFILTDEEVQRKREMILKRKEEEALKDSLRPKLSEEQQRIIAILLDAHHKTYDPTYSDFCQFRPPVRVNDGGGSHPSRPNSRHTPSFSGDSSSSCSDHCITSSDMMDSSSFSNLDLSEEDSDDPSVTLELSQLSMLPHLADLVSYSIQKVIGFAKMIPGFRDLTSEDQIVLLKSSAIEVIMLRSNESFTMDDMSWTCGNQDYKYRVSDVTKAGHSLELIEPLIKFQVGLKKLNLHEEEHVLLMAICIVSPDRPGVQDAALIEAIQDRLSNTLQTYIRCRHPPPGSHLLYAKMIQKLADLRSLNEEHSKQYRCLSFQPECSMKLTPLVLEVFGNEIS
# Bile acid receptor (Homo sapiens), sequence (Q96RI1 whole entry, looked up): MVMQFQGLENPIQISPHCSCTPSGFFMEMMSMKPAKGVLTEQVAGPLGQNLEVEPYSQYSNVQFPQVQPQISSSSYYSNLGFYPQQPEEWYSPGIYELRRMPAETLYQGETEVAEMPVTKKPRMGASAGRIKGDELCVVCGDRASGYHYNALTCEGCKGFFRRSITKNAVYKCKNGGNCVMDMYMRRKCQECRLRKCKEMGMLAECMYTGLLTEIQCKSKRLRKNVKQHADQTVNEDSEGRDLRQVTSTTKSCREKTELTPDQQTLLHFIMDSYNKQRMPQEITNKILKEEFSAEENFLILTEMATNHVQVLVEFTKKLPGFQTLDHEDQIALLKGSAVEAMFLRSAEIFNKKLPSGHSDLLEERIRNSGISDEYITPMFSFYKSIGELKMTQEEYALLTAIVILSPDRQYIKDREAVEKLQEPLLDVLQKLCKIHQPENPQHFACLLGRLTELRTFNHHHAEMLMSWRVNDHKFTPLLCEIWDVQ
Compound,Potency [1],Potency [2],Potency [3],Potency [4],Potency [5],Potency [6],outcome [7],outcome [8],Potency [9],Potency [10],outcome [11],outcome [12],outcome [13],outcome [14],Potency [15],outcome [16],outcome [17],Potency [18],Potency [19]
CCC(C(=O)OCCOCCN(CC)CC)c1ccccc1 (configuration not stated),inactive,inactive,inactive,inactive,inactive,inactive,inactive,inactive,inactive,inactive,inactive,inactive,inactive,inactive,inactive,inactive,inactive,–,–
COC(=O)[C@@H]1CC2=CC(=O)CC[C@]2(C)[C@@]23O[C@@H]2C[C@@]2(C)[C@@H](CC[C@@]24CCC(=O)O4)[C@H]13,inactive,inactive,–,inactive,–,inactive,inactive,inactive,–,inactive,inactive,inactive,inactive,inactive,inactive,inactive,inactive,inactive,–
CCCCN(CCCC)CCCOC(=O)c1ccc(N)cc1,inactive,inactive,inactive,inactive,–,inactive,–,–,inactive,inactive,inactive,inactive,inactive,inactive,inactive,inactive,inactive,–,–
CCOC(=O)N1CCC(n2c(=O)[nH]c3cc(Cl)ccc32)CC1,inactive,inactive,–,inactive,–,inactive,–,inactive,inactive,inactive,inactive,inactive,inactive,inactive,inactive,inactive,inactive,–,–
CC(=O)OCC(=O)[C@@]12OC(C)(C)O[C@@H]1C[C@H]1[C@@H]3C[C@H](F)C4=CC(=O)C=C[C@]4(C)[C@@]3(F)[C@@H](O)C[C@@]12C,inactive,inactive,–,inactive,–,inactive,inactive,–,inactive,inactive,inactive,inactive,inactive,inactive,inactive,inactive,inactive,inactive,–
CN(C)C(=O)Nc1ccc(Oc2ccc(Cl)cc2)cc1,inactive,inactive,–,inactive,–,inactive,inactive,inactive,inactive,inactive,inactive,inactive,inactive,inactive,inactive,inactive,inactive,–,–
Oc1ccc(Nc2ccccc2)cc1,inactive,–,inactive,–,–,inactive,inactive,–,54.9 µM (active),–,inactive,inactive,inactive,inactive,inactive,inactive,inactive,–,inactive
CN1Cc2cc(C(=O)N3CCC(C4CCNCC4)CC3)ccc2N[C@@H](CC(=O)O)C1=O,inactive,inactive,–,inactive,–,inactive,–,–,inactive,inactive,inactive,inactive,inactive,inactive,inactive,inactive,inactive,inactive,–
CCOC(=O)[C@@H](C)Oc1ccc(Oc2nc3ccc(Cl)cc3o2)cc1,inactive,inactive,–,–,inactive,inactive,inactive,inactive,inactive,inactive,inactive,inactive,inactive,inactive,inactive,inactive,inactive,–,–
